# Measured values: PubChem BioAssay AID2015 (National Center for Advancing Translational Sciences (NCATS), 2009)
# This is one part of the list. Inconclusive results are not listed. Calls of active or inactive are those of the source. Calls follow the shape of the dose curve; as a rule, active = well fitted inhibition curve with a large enough effect; inconclusive = small, poorly fitted or top-dose-only effect; inactive = flat fitted curve, though single readings scatter.
# Biological target: Galactokinase (Homo sapiens) (UniProt P51570)
# Assay: Confirmation Assay for Inhibitors of Human Galactokinase (GALK)
# Conditions: purified GALK, Kinase-Glo ATP depletion luminescence; series mostly up to 115 µM; activity, negative = inhibition: at the top concentration
# Description: NIH Molecular Libraries Probe Production Centers Network [MLPCN] NIH Chemical Genomics Center [NCGC] MLPCN Grant: R03 MH085689-01 Assay Submitter (PI): Kent Lai (University of Utah School of Medicine, 50 N Mario Capecchi Drive, Salt Lake City, UT 84132) NCGC Assay Overview Inherited deficiency of galactose-1-phosphate uridyltransferase (GALT) can result in a potentially lethal disorder called Classic Galactosemia (OMIM 230400). Several lines of evidence indicate that an elevated level of galactose-1-phosphate (gal-1-p), the product of galactokinase (GALK), is a major, if not sole, pathogenic mechanism in patients with classic galactosemia. Therefore, finding inhibitors of GALK is a potential novel therapy for this inherent metabolic disease and is the long term goal of this project. Active compounds observed in the qHTS GALK assay (AID: 1868) were cherry picked and re-screened for validation. GALK (provided by Kent Lai) was assayed using ATP and D-(+)-Galactose (Sigma-Aldrich cat# G0750) as substrates. Promega Kinase-Glo Plus (cat# V3774) technology was used to detect the residual ATP following kinetic reaction. Briefly, the Kinase-Glo Plus contains Ultra-Glo [1] luciferase and D-luciferin which generates a bioluminescence signal from the remaining ATP. Kinase reactions with and without GALK were used as negative and positive controls together with Protein Tyrosine Phosphatase CD45 inhibitor (EMD Bioscience cat# 540215) which is shown to inhibit GALK activity.
# NCGC Assay Protocol Summary: Three uL/well of ATP-buffer solution (35 uM ATP, 20mM HEPES pH8.0, 5 mM MgCl2, 60 mM NaCl, 1 mM DTT, 0.01% BSA final concentration) was dispensed into 1536-well, assay plates (Greiner, solid white medium-binding plates) with Aurora Discovery BioRAPTR Flying Reagent Dispenser (FRD; Beckton-Dickenson). Compound and control solution (23 nL) was transferred to the assay plate using the Kalypsys 1536-pin tool apparatus. One uL/well GALK-galactose solution (5 nM GALK, 100 uM galactose, 20 mM HEPES pH8.0, 5 mM MgCl2, 60 mM NaCl, 1 mM DTT, 0.01% BSA final concentration) was then added using the FRD yielding a total kinase reaction volume of 4 uL/ well. After 1 hour of room temperature incubation, 4 uL Kinase-Glo Plus reagent was added for a final assay volume of 8 uL/well. Luminescence was detected with the ViewLux plate reader (Perkin Elmer, Waltham, MA) after 2 min incubation using a 1 sec exposure time and 2x binning.
# Sequence of Galactokinase (Homo sapiens) (P51570 whole entry, looked up): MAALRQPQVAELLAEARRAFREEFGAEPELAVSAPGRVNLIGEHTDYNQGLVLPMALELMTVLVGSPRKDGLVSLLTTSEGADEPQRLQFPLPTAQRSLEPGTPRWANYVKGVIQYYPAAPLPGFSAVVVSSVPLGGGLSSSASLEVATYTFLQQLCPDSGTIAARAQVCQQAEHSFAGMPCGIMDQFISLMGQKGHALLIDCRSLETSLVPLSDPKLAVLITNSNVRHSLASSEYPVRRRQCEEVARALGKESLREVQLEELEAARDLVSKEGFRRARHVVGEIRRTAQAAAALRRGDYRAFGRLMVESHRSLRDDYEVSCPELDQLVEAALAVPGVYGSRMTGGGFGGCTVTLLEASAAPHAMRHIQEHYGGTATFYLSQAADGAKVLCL
Compound,Potency,"activity, negative = inhibition"
N#C/C(=C(/O)Cc1cccc2ccccc12)c1nc2ccccc2s1,33.5 µM (active),
COc1cccc2cc(-c3cc(=O)oc4cc(C)c(O)cc34)oc12,,-8.9% (inactive)
CCS(=O)(=O)C1=NSC2=NC(=O)/C(=C\c3ccc(OS(=O)(=O)c4ccccc4)cc3)C(=N)N21,26.6 µM (active),
N#Cc1c(N2CCCCC2)nc(N)c2c(N)nc(SCC(=O)O)cc12,21.1 µM (active),
Oc1c(Cl)cc(Cl)c(Cl)c1Cc1c(O)c(Cl)cc(Cl)c1Cl,21.1 µM (active),
CCOC(=O)c1c(C)[nH]c2c1-c1ccccc1C(=O)C2=O,1.68 µM (active),
